Screens deposited in PubChem BioAssay by several laboratories.
Sampled rows, rich in hits. Any-hit rate of the full collection: about 4.7%.
eIF4H inh: inhibitors of RNA binding by human eIF4H; 290,000 tested, 0.94% active; Q15056; inhibition, % at 35 µM; eIF4H fluorescence polarization binding assay;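 note: calls also rest on retests at 20 µM and on dose response follow-up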
SUMO HTRF inh: SUMOylation inhibition. AID 2006. inhibition, % at 35 µM. 290,000 tested, 0.36% active. HTRF SUMOylation assay, SAE1/SAE2 + UBC9, in vitro. P63279; in the data active = inhibition above about 50%, passing the limit was not always enough
Target sequence (P63279 whole entry, looked up): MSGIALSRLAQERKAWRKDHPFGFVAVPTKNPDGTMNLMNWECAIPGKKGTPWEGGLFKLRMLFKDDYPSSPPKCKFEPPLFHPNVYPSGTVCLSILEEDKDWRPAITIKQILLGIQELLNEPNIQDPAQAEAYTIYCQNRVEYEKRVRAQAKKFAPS
Efflux pump inh: antifungal efflux pump inhibition, Nile Red retention | 330,000 tested, 0.44% active | S. cerevisiae Candida pump triplex | AID 485275 | inhibition, % at 10 µM;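 active = plate passing quality check with inhibition over a set limit, or well fluorescence over plate mean plus 4 SD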;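 note: Nile Red retained in pooled yeast measured as flow cytometry median fluorescence; higher means more Nile Red kept so more efflux inhibition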
ALR H2O2 inh: blocks human ALR sulfhydryl oxidase activity; inhibition, % (no concentration beside the values); purified ALR, DTT oxidation, H2O2 HRP-luminol luminescence; 290,000 tested, 3.8% active; P55789;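 active = mean replicate inhibition above about 79%, with every replicate also reaching it, limit read from the data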
PABP polyA inh: blocks human PABP binding to poly(A) RNA; P11940; fluorescence polarization; inhibition, % at 35 µM; 290,000 tested, 1% active;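 note: calls also rest on retests at 20 µM and on dose response follow-up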
Target sequence (P11940 whole entry, looked up): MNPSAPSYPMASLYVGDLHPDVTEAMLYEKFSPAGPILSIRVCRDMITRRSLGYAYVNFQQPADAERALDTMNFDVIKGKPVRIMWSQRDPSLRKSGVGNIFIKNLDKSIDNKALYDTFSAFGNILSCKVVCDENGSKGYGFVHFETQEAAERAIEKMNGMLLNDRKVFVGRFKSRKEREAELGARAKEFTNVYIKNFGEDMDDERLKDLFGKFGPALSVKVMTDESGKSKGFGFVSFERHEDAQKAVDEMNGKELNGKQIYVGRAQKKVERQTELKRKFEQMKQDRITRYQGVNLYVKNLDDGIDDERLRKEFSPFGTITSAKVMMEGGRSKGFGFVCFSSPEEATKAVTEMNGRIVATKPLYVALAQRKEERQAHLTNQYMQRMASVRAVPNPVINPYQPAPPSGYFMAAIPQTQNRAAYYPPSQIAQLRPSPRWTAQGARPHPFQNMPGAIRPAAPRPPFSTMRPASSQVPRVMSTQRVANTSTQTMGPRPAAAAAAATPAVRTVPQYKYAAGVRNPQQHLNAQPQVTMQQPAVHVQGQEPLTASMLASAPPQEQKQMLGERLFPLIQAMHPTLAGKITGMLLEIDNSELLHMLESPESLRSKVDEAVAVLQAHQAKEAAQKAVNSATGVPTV
PABP1 MLLE inh: blocks PAM2 peptide binding to the PABP1 MLLE domain; GST-MLLE / FITC-PAM2 fluorescence polarization; AID 588489; inhibition, % at 20 µM; 360,000 tested, 0.36% active; P11940; in the data active = inhibition above about 35%, passing the limit was not always enough
Yeast cmpd fluor: compound fluorescence in yeast efflux pump counter-screen. shares compounds with Efflux pump inh. S. cerevisiae AD/pABC3, flow cytometry. fluorescence ratio to DMSO, % at 10 µM. 1,700 tested, 4% active;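 active = fluorescence ratio to DMSO above its plate's cutoff, the plate mean ratio plus 5 SD, cut at about 210% in these data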;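 note: unstained yeast with no Nile Red so the signal is compound autofluorescence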
CaMdr1 efflux inh: inhibitors of Candida albicans Mdr1 efflux pump; shares compounds with Efflux pump inh; S. cerevisiae AD/CaMDR1, Nile Red efflux, flow cytometry; inhibition, % at 10 µM; 1,700 tested, 1% active; AID 588518; in the data active = inhibition above about 26%;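 note: higher means more Nile Red retained so more efflux inhibition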
Cdr2 pump inh: inhibitors of Candida albicans Cdr2 efflux pump. shares compounds with Efflux pump inh. S. cerevisiae AD/CaCDR2, Nile Red retention, flow cytometry. Nile Red retention ratio vs DMSO, % at 10 µM. 1,700 tested, 4% active. AID 588520; in the data active = Nile Red retention ratio vs DMSO above about 190%;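 note: higher ratio means more blocking of Cdr2 efflux of the dye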
CaCdr1 efflux inh: Candida Cdr1 efflux pump inhibition; shares compounds with Efflux pump inh; S. cerevisiae AD/CaCDR1, Nile Red efflux, flow cytometry; inhibition, % at 10 µM; 1,700 tested, 1% active;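 active = inhibition above the screen-wide mean plus twice its standard deviation, cut at about 32% in these data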
Each line names hits and unclear results; the compound was inactive in the other large screens (follow-up assays come after a bar, where shown). Unless noted, the rule behind the calls is not given here.

CNC(=S)N1CCc2cc(OC)c(OC)cc2C1	none (no result: ALR H2O2 inh) | Yeast cmpd fluor inactive | CaMdr1 efflux inh inactive | Cdr2 pump inh inactive | CaCdr1 efflux inh inactive
Cc1ccc(CNC(=O)c2c(-c3ccccc3Cl)noc2C)cc1	none
COC(=O)C1=C(C)OC(N)=C(C#N)C1c1c(C)nn(C)c1C (stereo not given)	Efflux pump inh 6.5 | Yeast cmpd fluor inactive | CaMdr1 efflux inh inactive | Cdr2 pump inh inactive | CaCdr1 efflux inh inactive
CC(=O)NC(c1ccccc1)c1nc(-c2ccc(Cl)cc2)cs1 (stereo not given)	none (no result: eIF4H inh, SUMO HTRF inh, Efflux pump inh, ALR H2O2 inh, PABP polyA inh)
Cc1cc2c([nH]c3ccccc32)c2c1OC(C)(C)C=C2	Efflux pump inh 1.5 | Yeast cmpd fluor inactive | CaMdr1 efflux inh inactive | Cdr2 pump inh inactive | CaCdr1 efflux inh inactive
Cc1occc1C(=O)Nc1ccc2c(c1)OCCO2	none
COc1ccc2c(c1)OC[C@H]1[C@H]2N2C(=O)c3cc(C)ccc3NC(=O)[C@@]2(C)[C@H]1c1ccccc1	Efflux pump inh 5.1 (no result: eIF4H inh, SUMO HTRF inh, PABP polyA inh) | Yeast cmpd fluor inactive | CaMdr1 efflux inh inactive | Cdr2 pump inh inactive | CaCdr1 efflux inh inactive
CCc1nnc(NS(=O)(=O)c2ccc(NC(=S)NC(=O)/C=C/c3ccccc3)cc2)s1	Efflux pump inh 5.8 | Yeast cmpd fluor inactive | CaMdr1 efflux inh inactive | Cdr2 pump inh inactive | CaCdr1 efflux inh inactive
CCN(CC)S(=O)(=O)c1ccc2c(c1)nc(CCC(=O)OCC(=O)Nc1cc(Cl)cc(Cl)c1)n2C	none
CC(=O)c1c(C)[nH]c(C(=O)OCc2ccccc2F)c1C	none
CCOC(=O)C1CCN(C(=O)COC(=O)c2ccc([N+](=O)[O-])o2)CC1	none (no result: eIF4H inh, SUMO HTRF inh, PABP polyA inh)
CN(C)C(=O)CSc1nc2ccc(N3C(=O)c4ccccc4C3=O)cc2s1	Efflux pump inh 0.7 | Yeast cmpd fluor inactive | CaMdr1 efflux inh inactive | Cdr2 pump inh inactive | CaCdr1 efflux inh inactive
CCOC(=O)C1CCN(C(=O)c2ccc3nc(-c4ccc(OC)cc4)c(-c4ccc(OC)cc4)nc3c2)CC1	none (no result: eIF4H inh, SUMO HTRF inh, PABP polyA inh)
CCNC(=S)N(Cc1ccccc1)Cc1nc2ccccc2c(=O)[nH]1	none
CNC(=S)N(CCc1cccc(C)c1)Cc1cc2cc(OC)c(OC)cc2[nH]c1=O	Efflux pump inh 1.7 | Yeast cmpd fluor inactive | CaMdr1 efflux inh inactive | Cdr2 pump inh inactive | CaCdr1 efflux inh inactive
COc1cc(/C=C2/CC/C(=C/c3ccc(O)c(OC)c3)C2=O)ccc1O	Efflux pump inh 0.5 | Yeast cmpd fluor inactive | CaMdr1 efflux inh inactive | Cdr2 pump inh inactive | CaCdr1 efflux inh inactive
Cc1ccccc1OCCC(=O)OCC(=O)c1c(N)n(CC(C)C)c(=O)n(C)c1=O	Efflux pump inh 6.2 (no result: ALR H2O2 inh) | Yeast cmpd fluor inactive | CaMdr1 efflux inh inactive | Cdr2 pump inh inactive | CaCdr1 efflux inh inactive
C[C@@]12C(=O)Nc3ccc(Cl)cc3C(=O)N1[C@H]1c3cc(Cl)ccc3OC[C@@H]1[C@@H]2c1ccccc1	none (no result: eIF4H inh, SUMO HTRF inh, PABP polyA inh) | Yeast cmpd fluor inactive | CaMdr1 efflux inh inactive | Cdr2 pump inh inactive | CaCdr1 efflux inh inactive
COc1ccccc1CN(Cc1cc2cc3c(cc2[nH]c1=O)OCCO3)Cc1nnnn1Cc1ccco1	eIF4H inh 58.2, Efflux pump inh 1.4, PABP polyA inh 40.7 | Yeast cmpd fluor inactive | CaMdr1 efflux inh inactive | Cdr2 pump inh inactive | CaCdr1 efflux inh inactive
COc1ccc(/C(N)=N/OC(=O)Oc2ccccc2)cc1OC	Efflux pump inh 5.8 | Yeast cmpd fluor inactive | CaMdr1 efflux inh inactive | Cdr2 pump inh inactive | CaCdr1 efflux inh inactive
CCN1C(=O)[C@H]2[C@@H](c3ccc(-c4cccc(Cl)c4)cc3)N3CCCC[C@@]3(C(=O)OC)[C@H]2C1=O	Efflux pump inh 0.7 (no result: eIF4H inh, SUMO HTRF inh, ALR H2O2 inh, PABP polyA inh) | Yeast cmpd fluor inactive | CaMdr1 efflux inh inactive | Cdr2 pump inh inactive | CaCdr1 efflux inh inactive
CCC(Sc1nc2cc(OC)c(OC)cc2c(=O)n1CCc1ccc(OC)c(OC)c1)C(=O)NCCOC (stereo not given)	Efflux pump inh 1.3 | Yeast cmpd fluor inactive | CaMdr1 efflux inh inactive | Cdr2 pump inh inactive | CaCdr1 efflux inh inactive
O=C(Nc1cccc(C(=O)N2CCCCC2)c1)C1CCCCC1	none (no result: eIF4H inh, SUMO HTRF inh, Efflux pump inh, ALR H2O2 inh, PABP polyA inh)
CCn1c(SCC(=O)c2ccc(C)cc2)nnc1-c1ccncc1	Efflux pump inh 8.2 | Yeast cmpd fluor inactive | CaMdr1 efflux inh inactive | Cdr2 pump inh inactive | CaCdr1 efflux inh inactive
O=C(CCC(=O)OCCCC(F)(F)C(F)(F)F)NC1CCCCC1	Efflux pump inh 1.4 | Yeast cmpd fluor inactive | CaMdr1 efflux inh inactive | Cdr2 pump inh inactive | CaCdr1 efflux inh inactive
Nc1ccc(CCc2ccccn2)cc1	none (no result: eIF4H inh, SUMO HTRF inh, Efflux pump inh, ALR H2O2 inh, PABP polyA inh)
CSc1ccccc1NC(=O)CN(C)C(=O)c1ccc(NC(=O)c2cccs2)cc1	none (no result: eIF4H inh, SUMO HTRF inh, PABP polyA inh)
Cc1cc(C)nc(N/C(=N\S(=O)(=O)Cc2ccccc2)Nc2ccccc2Br)n1	Efflux pump inh 13 | Yeast cmpd fluor inactive | CaMdr1 efflux inh inactive | Cdr2 pump inh inactive | CaCdr1 efflux inh inactive
CN1CCC(N(C)C(=O)c2ccc(Cl)c(S(=O)(=O)N(C)c3ccc(Cl)cc3)c2)CC1	none (no result: eIF4H inh, SUMO HTRF inh, PABP polyA inh)
O=C(COCC(=O)N/N=C/c1ccc(F)cc1)N/N=C/c1ccc(F)cc1	Efflux pump inh 1.8 | Yeast cmpd fluor inactive | CaMdr1 efflux inh inactive | Cdr2 pump inh inactive | CaCdr1 efflux inh inactive
Cc1ccc(S(=O)(=O)N2CCOCC2)cc1NC(=O)COC(=O)CNC(=O)c1ccccc1	Efflux pump inh 9.1 | Yeast cmpd fluor inactive | CaMdr1 efflux inh inactive | Cdr2 pump inh inactive | CaCdr1 efflux inh inactive
COc1ccc(/C(N)=N/OC(=O)Cc2cccs2)cc1OC	Efflux pump inh 6.7 | Yeast cmpd fluor inactive | CaMdr1 efflux inh inactive | Cdr2 pump inh inactive | CaCdr1 efflux inh inactive
Cc1cc(C)c(N(C(=O)CN2C(=O)c3ccccc3S2(=O)=O)C(C(=O)NCC2CCCO2)c2ccc(F)cc2)c(C)c1 (stereo not given)	Efflux pump inh 22.3 | Yeast cmpd fluor inactive | CaMdr1 efflux inh inactive | Cdr2 pump inh inactive | CaCdr1 efflux inh inactive
COc1ccccc1NC(=O)Cc1nnc(SCC(=O)Nc2nccs2)n1C	none (no result: ALR H2O2 inh)
CCCOc1cccc(NC(=O)OC2CCN(C)CC2)c1	none
Nn1c(SCc2ccc(F)cc2)nnc1-c1ccncc1	none
O=c1[nH]c(C2CCN(S(=O)(=O)c3ccccc3C(F)(F)F)CC2)nc2c1nnn2Cc1cccc(F)c1	Efflux pump inh 3.1 | Yeast cmpd fluor inactive | CaMdr1 efflux inh inactive | Cdr2 pump inh inactive | CaCdr1 efflux inh inactive
CN[C@H]1C[C@H]2c3[nH]c4ccc(-c5cccc(C)c5)cc4c3CCN2C[C@H]1[C@H](C)O	none (no result: eIF4H inh, SUMO HTRF inh, Efflux pump inh, ALR H2O2 inh, PABP polyA inh)
COc1ccc(NC(=O)c2c[nH]n3c(=O)cc(C4CCN(C(=O)OC(C)(C)C)CC4)nc23)cc1Cl	Efflux pump inh 1.1 | Yeast cmpd fluor inactive | CaMdr1 efflux inh inactive | Cdr2 pump inh inactive | CaCdr1 efflux inh inactive
COc1cccc(CNC(=O)C2CCN(S(=O)(=O)c3ccc(-n4cnnn4)cc3)CC2)c1	none (no result: ALR H2O2 inh)
